Screen size: about 5,500 compounds; about 2,000 (36%) were called active. Another 18% or so got no clear call; they are omitted. No stated cut-off is given here; in the data, active means normalized growth mostly below about 0.91 (no sharp cut-off); inconclusive means no clear call, values can overlap the other calls; inactive means mostly above about 0.92. The list shows a part of the results.
Assay: chemical genetic growth profiling, strain panel (AID 1159580);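 further: tested at 20 µM; growth read once vehicle control cultures reached saturation at 30 °C; 1 = growth at the plate median or of vehicle wells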
Details: S. cerevisiae deletion strains, growth OD
[1] = locus YAL040C, strain CLN3, stronger effect = lower value
[2] = locus YDR363W, strain ESC2, stronger effect = lower value
[3] = locus YER002W, strain NOP16, stronger effect = lower value
[4] = locus YNL175C, strain NOP13, stronger effect = lower value
[5] = locus YNL197C, strain WHI3, stronger effect = lower value
[6] = locus YNL224C, strain SQS1, stronger effect = lower value
[7] = locus YOR083W, strain WHI5 (second series), stronger effect = lower value

Measured: normalized growth

NC1(C(=O)O)CCCCC1
inactive: [1] 0.993 | [2] 0.98 | [3] 1.01 | locus YJR075W, strain HOC1, stronger effect = lower value 0.992 | locus YMR263W, strain SAP30, stronger effect = lower value 0.995 | locus YNL153C, strain GIM3, stronger effect = lower value 0.982 | [4] 1.01 | [5] 0.992 | [6] 0.98 | [7] 0.981

N.N.O=C(O)C1(C(=O)O)CCC1.[Pt+2]
inactive: [1] 0.986 | locus YCL061C, strain MRC1 (second series), stronger effect = lower value 1 | locus YDR150W, strain NUM1, stronger effect = lower value 1 | [2] 0.988 | [3] 1.02 | locus YMR307W, strain GAS1, stronger effect = lower value 0.984 | [4] 0.998 | [5] 1.04 | [6] 1 | [7] 0.995 | locus YPL055C, strain LGE1, stronger effect = lower value 0.998

Reference: PubChem BioAssay AID1159580 (chemical genetic matrix, 2015)
